This note sets out measurements from PubChem BioAssay (NCATS).

Structures are written as SMILES. Values joined by “and” are separate entries in the source; they are usually repeats but may differ in a detail not shown here. Identical values can stand only once. Records with an inconclusive call do not appear. A number with no mark means an inactive call. Active and inactive are the calls of the source. The call rests on the fitted dose curve; in most records, active means well fitted curve in the direction sought with a large enough effect; inconclusive means small, poorly fitted or top-dose-only effect, or another doubt; inactive means no such curve, though single readings can be large; an effect the other way counts as inactive or inconclusive.

Assay [1] deals with CRL-7250. In words: Cytotoxic Profiling of Annotated Libraries Using Quantitative High-Throughput Screening (AID 1296008). Further: nearly all actives have a fitted effect of over 60% in size. Further: potency means the concentration at half of the fitted maximal effect. On max response: on the % scale 0 is the no-effect control and ±100 the full control effect. Particulars: Five cell lines viability, CellTiter-Glo ATP luminescence, 48-72 h; max response: stronger effect = lower value. In short, it runs like this: (§1)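 Compounds were pin-transferred onto cells and incubated 48 or 72 hr at 37 degree Celsius, 95% humidity. CellTiter-Glo was added, plates sat 10 min at room temperature, then ATP-coupled luminescence was imaged as the viability read-out.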

For assay [2], the system named is HEK293. The assay is described as above. The settings on record: Five cell lines viability, CellTiter-Glo ATP luminescence, 48-72 h; max response: stronger effect = lower value. Summed up:
as §1
For orientation: In ATP-based viability assays light output follows the ATP content of the culture.

The test system of assay [3] is HaCat. Described as above. Particulars: Five cell lines viability, CellTiter-Glo ATP luminescence, 48-72 h; max response: stronger effect = lower value. In short, it runs like this:
as §1

For assay [4], the system named is KB-3-1. The assay is described as above. Particulars: Five cell lines viability, CellTiter-Glo ATP luminescence, 48-72 h; max response: stronger effect = lower value. Summed up:
as §1

For assay [5], the system named is NIH3T3. The description is as above. Particulars: Five cell lines viability, CellTiter-Glo ATP luminescence, 48-72 h; max response: stronger effect = lower value. In short, it runs like this: as §1
The test system of assay [6] is HACAT. In words: qHTS assay to identify novel small-molecules to repurpose for Merkel cell carcinoma treatment (AID 1296009). Further: nearly all actives have a fitted effect of over 60% in size. On activity change, negative = cytotoxicity: on the % scale 0 is the no-effect control and ±100 the full control effect. Particulars: MCC and control cell lines, CellTiter-Glo viability, 72 h; at 44.8 µM (top of the series) unless noted. Summed up:
(§2)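 Viability readout: ATP luminescence (CellTiter-Glo) after 72 hr drug exposure at 37 degree celsius. Dose-response format was 8 points for NPC and 11 points for MIPE; data normalized to in-plate controls.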
For orientation: In qHTS, concentration-response curves come from the screen itself.

Assay [7] deals with MCC-13. Described as above. Particulars: MCC and control cell lines, CellTiter-Glo viability, 72 h; series mostly up to 46 µM. Summed up: as §2
In assay [8] the test system is MCC-26. The assay is described as above. The settings on record: MCC and control cell lines, CellTiter-Glo viability, 72 h; series mostly up to 46 µM. In short, it runs like this:
as §2

The test system of assay [9] is MKL-1. The assay is described as above. The settings on record: MCC and control cell lines, CellTiter-Glo viability, 72 h; series mostly up to 46 µM. Summed up: as §2
In assay [10] the test system is MKL-2. The assay is described as above. Particulars: MCC and control cell lines, CellTiter-Glo viability, 72 h; series mostly up to 46 µM. Summed up:
as §2

The subject of assay [11] is UISO. Described as above. Particulars: MCC and control cell lines, CellTiter-Glo viability, 72 h; series mostly up to 46 µM. Summed up: as §2
Assay [12] has as its system WaGa. Described as above. Particulars: MCC and control cell lines, CellTiter-Glo viability, 72 h; series mostly up to 46 µM. Summed up: as §2
The test system of assay [13] is C33A. In words: Primary qHTS to identify gynecologic anti-cancer compounds using libraries of approved drugs and bioactive compounds (AID 1345084). Further: on the % scale 0 is the no-effect control and ±100 the full control effect; nearly all actives have a fitted effect of over 55% in size. The settings on record: Gynecologic cancer cell panel viability, ATPlite luminescence, 48 h; series mostly up to 57.5 µM. Summed up: (§3)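 Cells, 1,000 per well, were allowed to settle for 16 h at 37 C before compound addition. Five concentrations were tested for 48 h, and viability was read by ATPlite luminescence after 15 min at room temperature.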

The test system of assay [14] is CASKI. The assay is described as above. Particulars: Gynecologic cancer cell panel viability, ATPlite luminescence, 48 h; series mostly up to 57.5 µM. In short, it runs like this: as §3
Assay [15] concerns Es-2. Described as above. The settings on record: Gynecologic cancer cell panel viability, ATPlite luminescence, 48 h; series mostly up to 57.5 µM. Summed up:
as §3

Assay [16] concerns TAB165. The assay is described as follows: qHTS profiling for inhibitors of Plasmodium falciparum proliferation (AID 504749). Further: nearly all actives have a fitted effect of over 60% in size. Further: potency means the concentration at half of the fitted maximal effect. The settings on record: P. falciparum in erythrocytes, SYBR Green DNA, 72 h; series mostly up to 28.7 µM. Summed up: (§4)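 Quantitative HTS: compounds pinned into medium, infected erythrocytes added (0.3% parasitemia, 2.5% hematocrit), 72 h culture at 37 C under 5% CO2. Saponin/Triton lysis with SYBR Green I, overnight RT, then fluorescence read.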

The test system of assay [17] is W2. The assay is described as above. Particulars: P. falciparum in erythrocytes, SYBR Green DNA, 72 h; series mostly up to 28.7 µM. Summed up:
as §4

Assay [18] relates to HEK293T. The assay is described as follows: qHTS assay to identify novel small-molecules to repurpose for Merkel cell carcinoma treatment (AID 1296009). Further: nearly all actives have a fitted effect of over 60% in size. On activity change, negative = cytotoxicity: on the % scale 0 is the no-effect control and ±100 the full control effect. The settings on record: MCC and control cell lines, CellTiter-Glo viability, 72 h; at 44.8 µM (top of the series) unless noted. In short, it runs like this:
as §2

Assay [19] has as its system NIH3T3. Described as above. Particulars: MCC and control cell lines, CellTiter-Glo viability, 72 h; at 44.8 µM (top of the series) unless noted. Summed up: as §2
The subject of assay [20] is CAOV3. In words: Primary qHTS to identify gynecologic anti-cancer compounds using libraries of approved drugs and bioactive compounds (AID 1345084). Further: on the % scale 0 is the no-effect control and ±100 the full control effect; nearly all actives have a fitted effect of over 55% in size. Particulars: Gynecologic cancer cell panel viability, ATPlite luminescence, 48 h; series mostly up to 57.5 µM. In short, it runs like this: as §3

As for `CS(=O)(=O)c1ccc([C@@H](O)[C@@H](CF)NC(=O)C(Cl)Cl)cc1`, the max response in [1] was -8.92%; in assay [3], 3.4%; in assay [4], -19.8%; in assay [5], -3.77% and 0.419%. Further, the call in assay [1], in assay [3] and in [6] was inactive. Besides, the Potency in assay [2] was 2.99 µM (active). Moreover, the Potency result in assay [7], in [8], in assay [9], in assay [10], in [11] and in assay [12] was “inactive” throughout. The Potency entry in assay [13], in assay [14] and in assay [15] was “inactive” throughout.
With `OCC(O)CN1CCN(c2ccccc2)CC1` (stereo not drawn), the Potency entry in assay [16], in [17], in assay [7], in assay [9], in [10] and in assay [11] was “inactive” in each case. The Potency entry in assay [12], in [13], in assay [20], in assay [14] and in assay [15] was “inactive” each time. Also, the max response is 0.497% and 1.49% in assay [1]; -1.21% in assay [2]; -30% in assay [3]; -1.52% in assay [5]. Besides, the compound was called inactive in assay [2], in [5], in assay [18] and in [19].
On to `CCN(CC)CCNC(=O)c1cc(Cl)c(N)cc1OC`, for which the Potency result in [16], in assay [17], in [7], in [8], in [9] and in assay [10] was “inactive” in each case. For the same compound, the Potency result in assay [11], in assay [12], in assay [13], in assay [20], in assay [14] and in assay [15] was “inactive” throughout. The max response was 0.565% in [1], -1.38% in assay [2], 1.24% in assay [3] and -2.52% in [5]. Besides, the call in [2], in [3], in assay [5], in assay [6], in [18] and in [19] was inactive.
For `O=C(O)[C@@H]1CSCN1`, the Potency entry in [16], in [7], in assay [8], in assay [9], in [10] and in [11] was “inactive” each time. The Potency result in [12], in assay [13], in assay [20], in assay [14] and in [15] was “inactive” in each case. The figures for the max response in assay [1] and in assay [4] were -15.8% and 0.966%, respectively. Further, the outcome in assay [2], in [3], in assay [5], in [6], in [18] and in assay [19] was inactive.
On to `CCN(CC)CCNC(C(=O)OCCC(C)C)c1ccccc1` (stereo not drawn), for which the results for the Potency in [16] and in [17] were 10 µM (active) and 4.78 µM (active), respectively. Besides, the max response in assay [1] is 1.18%; in assay [4], 11.9%. Also, the compound was called inactive in [2], in [3], in assay [5], in assay [6], in assay [18] and in [19]. Further, the Potency entry in assay [7], in assay [8], in assay [9], in [10], in [11] and in assay [12] was “inactive” in each case. In addition, the Potency entry in [13], in assay [20], in [14] and in [15] was “inactive” throughout.
Turning to `COC(=O)[C@H]1[C@H]2C[C@@H]3c4[nH]c5cc(OC)ccc5c4CCN3C[C@H]2C[C@@H](OC(=O)COc2ccc(OC)cc2)[C@@H]1OC`, the max response is -0.18% in assay [1] and 0.718% in assay [4]. In addition, the call in assay [2], in assay [3], in assay [5], in assay [6], in [18] and in [19] was inactive. Also, the Potency entry in [7], in [8], in [9], in assay [10], in assay [11] and in [12] was “inactive” throughout. In addition, the Potency entry in assay [13], in assay [20], in assay [14] and in assay [15] was “inactive” each time.
Regarding `C[C@@H]1C[C@H]2[C@@H]3C[C@H](F)C4=CC(=O)C=C[C@]4(C)[C@@]3(F)[C@@H](O)C[C@]2(C)[C@@]1(O)C(=O)CO`, the max response in assay [1] is -4.29%; in [2] it was -7.17%; in assay [3], -8.88% and 2.84%; in assay [4], 18.2%; in assay [5], -2.74% and -3.01%. Moreover, the compound was called inactive in [1], in assay [2], in assay [4] and in assay [18]. The Potency result in assay [7], in assay [9], in assay [10], in assay [11], in [12] and in assay [13] was “inactive” throughout. Further, the Potency entry in assay [20], in assay [14] and in assay [15] was “inactive” in each case.
In the case of `CN1CCC[C@@H]1Cc1c[nH]c2ccc(CCS(=O)(=O)c3ccccc3)cc12`, the Potency in assay [17] was 4.78 µM (active). Also, the outcome in assay [1], in [2], in [3], in [5], in [6] and in [18] was inactive. The outcome in assay [19] was inactive. In addition, the figures for the max response in assay [2] and in assay [5] were -1.58% and -4.41%, respectively. In addition, the Potency entry in [7], in assay [9], in assay [10], in assay [11], in assay [12] and in assay [13] was “inactive” each time. For the same compound, the Potency entry in assay [14] and in assay [15] was “inactive” in each case.
For the compound `Oc1ccc(C(O)CNCCCCCCNCC(O)c2ccc(O)c(O)c2)cc1O` (stereo not drawn), the values for the Potency in [16] and in assay [17] were 11.2 µM (active) and 16.9 µM (active), respectively. Further, the results for the max response in assay [1], in assay [4] and in assay [5] were -1.96%, 1.48% and 0.438%, respectively. Further, the compound was classed as inactive in assay [2], in [3], in [6] and in assay [18]. In addition, the Potency entry in assay [7], in assay [8], in assay [9], in assay [10], in assay [11] and in assay [12] was “inactive” throughout. For the same compound, the Potency result in assay [13], in assay [20], in assay [14] and in assay [15] was “inactive” throughout.
In the case of `CC(=O)CCC(=O)O`, the Potency entry in [16], in assay [17], in assay [7], in assay [8], in [9] and in assay [10] was “inactive” in each case. Also, the Potency result in assay [11], in assay [12], in [13], in [14] and in assay [15] was “inactive” throughout. The max response in assay [1] was -8.02%; in assay [4] it was 2.58%. Besides, the result in [2], in [3], in [5], in assay [6], in assay [18] and in assay [19] was inactive.
With `NCCNCCNCCNCCN`, the Potency entry in [16] and in assay [17] was “inactive” each time. In addition, the max response in [1] is 3.13%; in assay [4], -4.72%; in [5], -0.231%. Besides, the compound was classed as inactive in [2] and in [3]. The outcome in assay [6] and in assay [18] was “inactive [at 9.27 µM]” each time. In addition, the activity change, negative = cytotoxicity in [7] was 6.32% [at 9.22 µM]; in assay [8] it was -6.59% [at 9.22 µM]; in assay [9], -8% [at 9.22 µM]; in assay [10], -0.706% [at 9.22 µM]; in assay [11] it was 44% [at 9.22 µM]; in [12] it was -2.21% [at 9.22 µM]. Besides, the activity change, negative = cytotoxicity in assay [13] is 13.2% [at 11.6 µM]; in assay [20], 11.8% [at 11.6 µM]; in [14], 1.72% [at 11.6 µM]; in [15] it was -5.14% [at 11.6 µM].
